The record followed here is PubChem BioAssay (NCATS).

Inconclusive results are not listed. Entries that show only a call come without a potency. The source made the active and inactive calls. Calls come from the whole dose curve; as a rule, active = well fitted inhibition curve with a large enough effect; inconclusive = small, poorly fitted or top-dose-only effect; inactive = flat fitted curve, though single readings scatter.
Potency is the fitted concentration of half-maximal effect.

In the assay the target is DNA repair nuclease/redox regulator APEX1 (Homo sapiens) (UniProt P27695). Nature of the assay: qHTS Validation Assay for Inhibitors of the Human Apurinic/apyrimidinic Endonuclease 1 (APE1) (AID 1705). The settings on record: purified APE1 endonuclease activity, fluorescence, titration; series mostly up to 57.1 µM. From the text: Assay Provider: David M. Wilson, III, National Institute on Aging, NIH
DNA repair nuclease/redox regulator APEX1 (Homo sapiens), sequence (P27695 whole entry, looked up): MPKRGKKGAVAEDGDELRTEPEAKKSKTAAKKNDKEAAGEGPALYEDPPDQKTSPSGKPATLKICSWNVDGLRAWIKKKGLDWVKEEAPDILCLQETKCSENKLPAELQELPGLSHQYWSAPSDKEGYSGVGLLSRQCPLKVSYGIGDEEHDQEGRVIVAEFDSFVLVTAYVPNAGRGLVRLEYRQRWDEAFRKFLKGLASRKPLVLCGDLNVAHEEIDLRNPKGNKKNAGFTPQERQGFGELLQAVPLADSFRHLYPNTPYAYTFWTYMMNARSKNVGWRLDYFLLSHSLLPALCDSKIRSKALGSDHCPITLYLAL
Screening Center PI: Austin, C.P.
Screening Center: NIH Chemical Genomics Center [NCGC]
The apurinic/apyrimidinic endonuclease APE1 is the primary mammalian enzyme responsible for the removal of abasic (or AP) sites in DNA and functions centrally in the base excision DNA repair (BER) pathway. […] Thus, targeting APE1 could improve the efficacy of current treatment paradigms by promoting selective sensitization or protection of diseased and normal cells, respectively.
Inhibition of APE1 activity was screened by utilizing double-stranded short substrate containing tetrahydrofuran (THF) abasic site labeled with rhodamine-type fluorophore (TAMRA) at the 5'-end and with non-fluorescent Black Hole Quencher-2 (BHQ-2) at the opposing 3'-end. An increase in the fluorescence intensity due to incision of the abasic site by APE1 was used to measure the enzyme activity.
1. Substrate: 50 nM final concentration of TAMRA/BHQ-2 substrate dispensed throughout the plate.
2. Enzyme: […] nM APE1 final concentration in columns 1, 2, 5-48. Column 1 is neutral (100% activity)
3. Control: Pintool transfer of control inhibitor NSC-13755 to column 2 of all assay plates. Two-fold, 16 pt dilution in duplicate to produce final concentrations in the […] uM - […] nM range.
3. Buffer columns in columns 3 and 4 were used as negative control (no enzyme).
Three uL of enzyme were dispensed to 1536-well Greiner black solid bottom plates. Compounds (23 nL) were transferred via Kalypsys pintool. The plates were incubated for 15 min at room temperature, and then 1 uL of substrate solution was added to start the reaction. The plates were immediately transferred into ViewLux High-throughput CCD imager (Perkin-Elmer) in order to measure the reaction progress in kinetic mode (three reads every 60 seconds) using 525 nm excitation and 598 nm emission fluorescence protocol. The fluorescence intensity difference between the third and the first time points was used to compute reaction progress.
(In general: qHTS replaces the single test concentration by a dilution series.)
Take `CCCCCCN(CCCCCC)C(=O)Cc1c(-c2ccc(F)cc2)[nH]c2ccccc12`: the Potency result is “inactive”.
To `O=C(N[C@@H](Cc1ccccc1)C(=O)CCl)OCc1ccccc1` belongs “inactive”; to `O=C(O)[C@H]1NCCC[C@H]1C(=O)O`, “inactive”.
On to `NCC(O)C1CCCCCCC1` (stereo not given), for which the Potency result is “inactive”.
Under `C#CCn1c(=O)c2c(ncn2C)n(C)c1=O` stands “inactive”.
On to `COc1cc([C@@H]2c3cc4c(cc3[C@H](O)C3COC(=O)[C@@H]32)OCO4)cc(OC)c1OC` (stereo not given in full), for which the Potency entry is “inactive”.
Take `CNc1cc(NS(=O)(=O)c2ccc(N)cc2)nc(NC)n1`: the Potency result was “inactive”.
Under `NC(=O)CNCCC(c1ccccc1)c1ccccc1` stands “inactive”.
For the molecule `COc1ccccc1N1CCN(CCCCN2C(=O)c3ccccc3C2=O)CC1`, the Potency result was “inactive”.
`CCOC(=O)C12CC1/C(=N/O)c1ccccc1O2` (stereo not given): the Potency result was “inactive”.
To `COCc1nc2c([nH]1)c(=O)n(C)c(=O)n2CC(C)C` belongs “inactive”; to `COC(=O)C(N)Cc1ccc(Cl)cc1` (stereo not given), “inactive”; to `CNc1ncnc2c1ncn2[C@H]1C[C@H](OP(=O)(O)O)[C@@H](COP(=O)(O)O)O1`, “inactive”.
Take `Cc1nc(N=Nc2cc(S(=O)(=O)O)c3cc([N+](=O)[O-])cc(S(=O)(=O)O)c3c2)c(COP(=O)(O)O)c(C=O)c1O`: the Potency was 2.82 µM (active).
To `CC(C)NC[C@H](O)COc1ccc(CC(N)=O)cc1` belongs “inactive”; to `Oc1ccc(Cn2cc[nH]c2=S)cc1`, “inactive”.
To `N=C(N)SCCc1cnc[nH]1` belongs “inactive”; to `OC1(c2ccc(Cl)cc2)CCN(Cc2c[nH]c3ccccc23)CC1`, “inactive”.
Under `CCN(c1nc(N)c(C(=O)N=C(N)N)nc1Cl)C(C)C` stands “inactive”.
As to `C=CC1(C)CC(=O)C2(O)C(C)(O1)C(OC(C)=O)C(O)C1C(C)(C)CCC(O)C12C` (stereo not given), the Potency result was “inactive”.
To `N[C@H](C(=O)O)[C@H]1C[C@@H]1C(=O)O` belongs 39.8 µM (active).
To `CCCOC(=O)c1c(-c2ccccc2)nc(CC)c(C(=O)SCC)c1CCC` belongs “inactive”; to `COc1cc2c(CCNC(C)=O)c[nH]c2cc1O`, 39.8 µM (active).
Under `NC1(C(=O)O)CCc2cc(C(=O)O)ccc21` (stereo not given) stands “inactive”.
On to `COc1cccc(OC)c1OCCNCC1CSc2ccccc2O1` (stereo not given), for which the Potency entry is “inactive”.
In the case of `COC1(C2=NCCN2)COc2ccccc2O1` (stereo not given), the Potency entry is “inactive”.
Take `Nc1ncnc2c1c(-c1ccc(Oc3ccccc3)cc1)cn2C1CCCC1`: the Potency entry is “inactive”.
Under `N=S(=O)(O)Cc1noc2ccccc12` stands “inactive”.
Under `CCCCCCCCCCC/C=C\C(C)(C)/C=C\CCCC(=O)O` stands 35.5 µM (active).
Under `CCCn1c(=O)c2[nH]c(C3CCCC3)nc2n(CCC)c1=O` stands “inactive”; under `COc1ccc2c(c1)CCC1C2CC[C@@]2(C)C1CC[C@@H]2NCCCCCCN1C(=O)C=CC1=O` (stereo not given in full), “inactive”; under `Cc1cccc(C)c1OCC(N)C(C)C` (stereo not given), “inactive”.
For the molecule `Cc1cccc(C(=O)NCN2CCN(c3ccccc3C#N)CC2)c1`, the Potency result was “inactive”.
To `O=C1OC(=O)C2C3CCC(O3)C12` (stereo not given) belongs “inactive”; to `C=CCN1CCc2cc(O)c(O)cc2C(c2ccccc2)C1` (stereo not given), “inactive”.
Under `CC(=O)NNC(=O)N1Cc2ccccc2Oc2ccc(Cl)cc21` stands “inactive”; under `N#C/C(=C\c1ccc(O)c(O)c1)C(=O)NCCCNC(=O)/C(C#N)=C/c1ccc(O)c(O)c1`, “inactive”.
`CCCCCCCCCCCCCCSCC(=O)O`: the Potency entry was “inactive”.
Under `N=C(N)c1ccc(OCCCCCOc2ccc(C(=N)N)cc2)cc1` (tested in a mixture with another compound) stands “inactive”; under `CC1=C(C(=O)O)N2C(=O)[C@@H](NC(=O)C(N)C3=CCC=CC3)[C@H]2SC1` (stereo not given in full), “inactive”.
